Measured values from PubChem BioAssay AID1035470 (Broad Institute, 2014).
The whole screen tested about 1,800 compounds, of which fewer than 10 were called active. Roughly 16% stayed inconclusive and do not appear here.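 How the source made its calls: active means compound lowering the normal-ribosome reporter at least twice as much as the humanized-ribosome reporter, growth loss under a set limit; inconclusive means no clear call, values can overlap the other calls; inactive means the rest.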 These entries were drawn from the full list. Results with a measured potency or affinity are listed apart.

assay: growth inhibition of wild-type GFP E. coli versus G2058-humanized strain, dose response, G2058 mutant RFP vs wild-type GFP, cherry-pick, two tests (AID 1035470); conditions: E. coli WT-GFP vs G2058-humanized RFP, fluorescence, 24 h; series mostly up to 50 µM

outcome, inactive:
Cc1ccoc1C(=O)Nc1ccc2ccccc2c1, Cc1cc(CNC(=O)c2cc(-c3ccccc3)nc3ccccc23)nn1C, Cc1cccc(-c2nsc(SCC(=O)NCC3CCCO3)n2)c1 (centres undefined), Cc1ccc2nc(N(CCN(C)C)C(=O)C3CCN(S(=O)(=O)c4cccs4)CC3)sc2c1, COc1ccc(-c2csc(NC(=O)c3ccoc3C)n2)cc1, CCC1CCCCN1C(=O)CSc1nnc(-c2cccc(Cl)c2)o1 (centres undefined), CCc1nc2ccccc2c(C(=O)OCC(=O)NC(=O)c2cccn2C)c1C, Cc1ccc(Cc2c(-c3ccc(C#N)cc3)nc3ccc(Br)cn23)cc1, CCOC(=O)c1cnc2ccc(OCC)cc2c1NCCCN1CCOCC1, CCOC(=O)C(CC)Sc1cc(C)nc2ccc(OC)cc12 (centres undefined), COc1ccc(C(=O)COc2ccc(F)cc2)c(O)c1, Cc1cccc(-c2cc3nc4c(c(N5CCOCC5)n3n2)CCCC4)c1, Cc1cccc(NS(=O)(=O)c2cc3c(cc2C)NC(=O)CO3)c1, Cc1cccc(OCCn2c(=O)oc3ccc(C)cc32)c1, CC(=O)Nc1cccc(NC(=O)CCN2C(=O)c3ccccc3S2(=O)=O)c1, c1cncc(-c2nc3cc4ccccc4cc3[nH]2)c1, Cc1ccccc1S(=O)(=O)c1cc2ccccc2nc1N, COc1ccccc1-c1noc2ncnc(Nc3ccccc3C)c12, COc1ccccc1Cc1c(-c2ccc(F)cc2)nc2ccc(Br)cn12, COc1ccc(-c2nc(C3CCCCC3)no2)cc1OC, c1ccc(Sc2ncnc3ccccc23)cc1, COc1cccc(NC(=O)C(C)SCc2ccccc2)c1 (centres undefined), Cc1cc(Br)ccc1NC(=O)c1ccco1, O=C(CSCc1cnn(-c2ccccc2)c1-n1cccc1)NCc1cccnc1, O=C(Nc1ccc(Cl)c(Cl)c1)c1ccc(Cl)c(Cl)c1, O=[N+]([O-])c1ccc2nc(-c3ccccc3[N+](=O)[O-])[nH]c2c1, O=c1c2ccccc2nc(SCc2ccccc2)n1CC1CCCO1 (centres undefined), CCOCCCNC(=O)C(NC(=O)c1ccccc1O)c1ccc(C)cc1 (centres undefined), COc1ccc(Nc2nc(N)c([N+](=O)[O-])c(N3CCCC3)n2)cc1, CS(=O)(=O)c1ccc(Cl)c(NC(=O)CSc2nncn2-c2ccccc2)c1, c1ccc(CSCc2ccccc2)cc1, O=C(Nc1ccc(Cl)c(Cl)c1)N[C@@H]1CC[C@@H](CCn2cc(C3CCCCC3)nn2)O[C@H]1CO, CCOc1ccc(NC(=O)CCc2nnc3ccc(N4CCC(C)CC4)nn23)cc1, Cc1csc(SCc2nc3scc(-c4ccccc4)c3c(=O)[nH]2)n1, CC(C)(C)c1ccc2c(c1)C(c1ccc3c(c1)OCO3)CC(=O)O2 (centres undefined), Cc1ccccc1Nc1c(-c2cccnc2)nc2ccc(Br)cn12, CC1(CCC(=O)N2CCCC(N3CCN(c4ccc(F)cc4)CC3)C2)CC1 (centres undefined), C=CCn1c(C)cc(C(=O)CSc2nnc(C3CC3)n2C2CC2)c1C, c1ccc(-c2sc3ccccc3c2-c2ccc(OCCN3CCCCC3)cc2)cc1, CN(C(=O)COC(=O)CSc1ccc(C(N)=O)cc1[N+](=O)[O-])C1CCCCC1, CC(C)OCCCNC(=O)c1ccc(CS(=O)(=O)c2cccc(C(F)(F)F)c2)o1, COc1ccc(C(=O)Nc2cccc3ccccc23)cc1, CCS(=O)(=O)N1CCN(c2ccc([N+](=O)[O-])c(NCC3CCCO3)c2)CC1 (centres undefined), Cc1nn(S(=O)(=O)c2ccc(Cl)cc2)c(C)c1Sc1ccc([N+](=O)[O-])cc1, C[C@@H]1CN([C@@H](C)CO)C(=O)c2cc(NC(=O)Nc3cccc4ccccc34)ccc2O[C@@H](C)CCCCO[C@@H]1CN(C)C(=O)CCCN(C)C, O=C(COC(=O)C1CC2C=CC1C2)NCCc1ccccc1 (centres undefined), O=C(CN1CCCCC1)Nc1ccccc1-c1ccccc1, CN(Cc1ccc(Cl)s1)C(=O)CNC(=O)CNC(=O)c1ccc(Cl)cc1Cl, Cn1c(SCC(=O)Nc2ccccc2-c2ccccc2)nnc1-c1ccco1, O=C(CCCOc1ccccc1)NCCc1nc2ccccc2[nH]1, O=C(Cc1cccc(NC(=O)C2CCN(C(=O)C3CCCCC3)CC2)c1)Nc1cccc(C(=O)N2CCCC2)c1, COc1ccc(-c2noc(=O)n2Cc2ccccc2Cl)cc1, CN1CCSc2ccc(C(=O)Nc3cccc(F)c3)cc21, CC(C)c1ccc(-c2nc3ccccc3s2)cc1, Cc1ccc(-n2cc(CNCCN3CCOC3=O)c(-c3ccc(F)cc3)n2)cc1, Cc1ccc(NC(=O)c2ccc3ncsc3c2)cc1S(=O)(=O)N(C)C, CN(Cc1ccc([N+](=O)[O-])cc1)c1ccccc1, COc1ccc(CN2CCNC(=O)C2CC(=O)NCCCC2CCCC2)c(C)c1C (centres undefined), O=C1CCCCC1Nc1ccc(Br)cc1 (centres undefined), C[C@@H]1CCCCO[C@@H](CN(C)C)[C@@H](C)CN([C@H](C)CO)C(=O)c2cc(NC(=O)Nc3cccc4ccccc34)ccc2O1, COc1ccc(NC(=O)CSc2n[nH]c(-c3ccncc3)n2)c([N+](=O)[O-])c1, Brc1ccc(Nc2ncnc3[nH]ncc23)cc1, Cc1cccc(-c2ccc([C@@H]3[C@@H](CO)N4CCCCN(S(=O)(=O)c5ccccc5C)C[C@H]34)cc2)c1, C[C@@H]1CN([C@@H](C)CO)S(=O)(=O)c2ccc(Br)cc2O[C@H]1CN(C)C(=O)c1ccccc1, Cc1cc(C)c(OCCN(C)Cc2ccccc2)c(Br)c1, C[C@@H](Nc1nc(-c2ccccc2)nc2c1oc1ccccc12)C(=O)O, CCOC(=O)c1ccc(NC(=O)c2ccc(OC(C)C)c(OC)c2)cc1, O=C(C[n+]1ccc(Cc2ccccc2)cc1)Nc1ccc([N+](=O)[O-])cc1Cl, O=C(OCC1COc2ccccc2O1)c1ccccc1F (centres undefined), O=C(Nc1ccc(-c2nnc3n2CCCCC3)cc1)c1cc2ccccc2o1, COc1ccc(NC(=O)c2cccc(Oc3ccc([N+](=O)[O-])cc3Cl)c2)cc1, COc1cccc(NC(=O)c2ccc(-c3ccc([N+](=O)[O-])cc3)o2)c1, O=C1CSC(c2cccnc2)N1Cc1ccc(Cl)c(Cl)c1 (centres undefined), COc1ccccc1NC(=O)N1CCCCN2[C@@H](CO)[C@H](c3ccc(C#Cc4ccccc4)cc3)[C@@H]2C1, C#CC(C)(C)NC(=O)c1ccc(-c2ccccc2F)cc1, CS(=O)(=O)Nc1ccccc1C(=O)NCCSc1ccccc1, COc1ccc(-c2cc(C(=O)O)nc3ccc4ccccc4c23)cc1OC, Oc1ccc(-c2csc(Nc3ncccn3)n2)cc1, CN(C)S(=O)(=O)c1ccc2oc(SCC(=O)NCC(F)(F)F)nc2c1
